From PubChem
Hits are enriched below; roughly 4.2% of the tested compounds scored in any of these assays.
Wnt bcat act – Wnt/beta-catenin pathway activators, primary screen, cell-based, plate reader, single point; Wnt/beta-catenin reporter cell assay, activator; activation, % at 9.35 µM; hit rate 1.2% among 300,000; AID 743398, 2014; in the data active = activation above about 30%, passing the limit was not always enough
ssDAF12 agonist – S. stercoralis DAF-12 nuclear receptor activators, primary screen, cell-based, luminescence, HEK293, GRIP1 co-expression, lit1-tk-luc; Nuclear hormone receptor DAF-12 (Strongyloides stercoralis); HEK293 ssDAF-12/GRIP1 lit1-tk-luc reporter; % of 3 µM dafachronic acid response; activation, % at 6.8 µM; hit rate 1% among 370,000; AID 652126, 2013;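 active = activation above the mean over all tested compounds plus 3 SD, cut at about 0.9% in these data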
hgDAF12 agonist – H. glycines DAF-12 receptor agonists, primary screen, cell-based, luminescence, HEK293, GAL4 fusion, UAS-luciferase; Nuclear hormone receptor DAF-12 (Heterodera glycines), GAL4 fusion; HEK293 GAL4-hgDAF12 UAS-luciferase reporter, agonist luminescence; normalized to butyrate control; activation, % at 6.8 µM; hit rate 1.8% among 370,000;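 active = activation above a cutoff set at the mean of all screened compounds plus 3 SD, cut at about 10% in these data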
hcDAF12 agonist – H. contortus DAF-12 nuclear receptor activators, primary screen, cell-based, luminescence, HEK293, lit1-tk-luc reporter. AID 652067, 2013. activation, % at 6.8 µM. HEK293 hcDAF-12 lit1-tk-luc reporter; 0% DMSO, 100% Δ7-dafachronic acid. hit rate 1.4% among 370,000;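 active = activation above the mean of all tested compounds plus 3 SD, cut at about 5.5% in these data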
DAX1 StAR inh – DAX1 (NR0B1) inhibitors on StAR promoter, primary screen, cell-based, luminescence, SF-1 (NR5A1), full-length DAX-1; HEK293T StAR-luciferase reporter, SF-1/DAX-1 repression relief; inhibition, % at 6.8 µM; hit rate 1.1% among 370,000;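 active = inhibition above the mean over all tested compounds plus 3 SD, cut at about 3.6% in these data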;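 also: higher inhibition means more luminescence from relief of DAX-1 repression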
esBAF inh – Bmi1 luciferase reporter increase in mESCs, primary screen, esBAF inhibitor project, mouse ES cells, Bmi1 luciferase knock-in, single point | 24 h; 100% = twice the neutral-well signal | reporter increase, % at 12.5 µM | hit rate 2% among 350,000 | AID 602393, 2012; in the data active = activation above about 40%;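 also: a rise in the Bmi1 reporter signal indicates esBAF inhibition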
Numbers stand for hits.

Screening COc1cc(NC(=O)CSc2nnc3c(C)cc4cc(C)cc(C)c4n23)c(C(=O)O)cc1OC returned Wnt bcat act inactive, ssDAF12 agonist inactive, hgDAF12 agonist 11, hcDAF12 agonist inactive and DAX1 StAR inh inactive.
`CSc1nc2ccc(NC(=O)c3cccs3)cc2s1` gave Wnt bcat act inactive, ssDAF12 agonist inactive, hgDAF12 agonist 11, hcDAF12 agonist inactive, DAX1 StAR inh inactive and esBAF inh 78.
`CN1[C@@H]2c3ccc(-c4ccncc4)c(=O)n3C[C@H]1[C@H](CO)[C@H]2C(=O)Nc1nccs1` gave esBAF inh inactive.
Screening CN(C)C(=O)C[C@H]1CC[C@@H]2[C@H](COC[C@H](O)CN2CC2CCCC2)O1 returned esBAF inh inactive.
Screening CC(=O)N1N=C(c2ccccc2)CC1c1cn(C)c2ccccc12 (configuration not stated) returned Wnt bcat act 90, ssDAF12 agonist inactive, hgDAF12 agonist inactive, hcDAF12 agonist inactive, DAX1 StAR inh inactive and esBAF inh inactive.
For COc1ccc(NC(=O)N(C)C[C@@H]2OCCCC[C@@H](C)Oc3ccc(NC(=O)Nc4cccc5ccccc45)cc3C(=O)N([C@@H](C)CO)C[C@@H]2C)cc1 the results were esBAF inh inactive.
For NC(=O)C1CCN(c2nc(-c3ccc4c(c3)OCCO4)cs2)CC1 the results were Wnt bcat act inactive, ssDAF12 agonist inactive, hgDAF12 agonist inactive, hcDAF12 agonist inactive and DAX1 StAR inh inactive.
`CCC(=O)N1N=C(c2ccc(NS(C)(=O)=O)cc2)CC1c1ccc(N(C)C)cc1` (configuration not stated) gave Wnt bcat act inactive, ssDAF12 agonist inactive, hgDAF12 agonist 13, hcDAF12 agonist inactive and DAX1 StAR inh inactive.
For Cn1cccc1C(=O)C(=O)Nc1cc(Cl)cc(Cl)c1 the results were Wnt bcat act inactive, ssDAF12 agonist inactive, hgDAF12 agonist inactive, hcDAF12 agonist inactive, DAX1 StAR inh inactive and esBAF inh 49.0.
`CCN1CCN(CCCNC(=O)CCC(=O)N2CCOc3ccccc32)CC1` gave Wnt bcat act inactive, ssDAF12 agonist inactive, hgDAF12 agonist inactive, hcDAF12 agonist 5.7, DAX1 StAR inh inactive and esBAF inh inactive.
`COc1ccccc1C(=O)Nc1cc2cc(Br)ccc2oc1=O` gave Wnt bcat act inactive, ssDAF12 agonist inactive, hgDAF12 agonist inactive, hcDAF12 agonist inactive, DAX1 StAR inh inactive and esBAF inh 27.
`CCCCN(C(=O)c1ccc(S(=O)(=O)N(C)c2ccccc2)cc1)c1c(N)n(CCC)c(=O)[nH]c1=O` gave Wnt bcat act inactive, ssDAF12 agonist inactive, hgDAF12 agonist inactive, hcDAF12 agonist inactive, DAX1 StAR inh 4.4 and esBAF inh inactive.
For O=C(C[C@@H]1C[C@@H]2c3cc(NC(=O)c4ccc5c(c4)OCO5)ccc3O[C@@H]2[C@H](CO)O1)NCc1cc(F)ccc1F the results were esBAF inh inactive.
`CC(C)NC(=O)Nc1ccc2c(c1)CC(=O)N([C@@H](C)CO)C[C@H](C)[C@H](CN(C)S(=O)(=O)c1cccs1)O2` gave esBAF inh inactive.
Screening COc1ccccc1C1=NOC(C)(c2sc(-c3ccc(Cl)cc3)nc2C)C1 (configuration not stated) returned Wnt bcat act inactive, ssDAF12 agonist inactive, hgDAF12 agonist inactive, hcDAF12 agonist inactive, DAX1 StAR inh inactive and esBAF inh 42.8.
`O=C(CCCN1C(=O)S/C(=C\C=C\c2ccccc2)C1=O)Nc1ccc(C(=O)O)cc1` gave Wnt bcat act inactive, ssDAF12 agonist inactive, hgDAF12 agonist inactive, hcDAF12 agonist inactive, DAX1 StAR inh inactive and esBAF inh inactive.
`O=C(C1CCCO1)N1CCc2ccccc21` (configuration not stated) gave ssDAF12 agonist 1.8, hgDAF12 agonist inactive, hcDAF12 agonist inactive and DAX1 StAR inh inactive.
For COCC#Cc1ccc2c(c1)O[C@@H](CN(C)C)[C@@H](C)CN([C@H](C)CO)S2(=O)=O the results were esBAF inh inactive.
`CC(C(=O)N1CCCCCC1)N(c1ccc(Cl)cc1)S(C)(=O)=O` (configuration not stated) gave Wnt bcat act inactive, ssDAF12 agonist inactive, hgDAF12 agonist inactive, hcDAF12 agonist inactive, DAX1 StAR inh inactive and esBAF inh inactive.
